Paper PMC4552634, “A New Set of Chemical Starting Points with Plasmodium falciparum Transmission-Blocking Potential for Antimalarial Drug Discovery” (PLoS ONE, 2015)
Screen size: about 13,000 compounds; about 3,200 (25%) showed an effect of 50% or more. This is one part of the list.

system: P. falciparum stage V gametocytes; parameters: BacTiter-Glo ATP luminescence viability of purified stage V gametocytes in 384-well plates, per cent inhibition versus DMSO; settings: 48 h, 5 µM; inhibitor

Structure (SMILES) | % Inhibition [%]
COC(=O)c1cccc(CNCc2cccc(-c3ccc(-c4nc5ccccc5[nH]4)s3)c2)c1.O=C(O)C(F)(F)F [TCMDC-132944] | -0.1401
CN1CCC(C(=O)N(Cc2ccc(-c3ccc(CNCCc4ccccc4)cn3)cc2)C2CCN(Cc3ccccc3)CC2)CC1 [TCMDC-141552] | 110.4
CC[C@H]1CN2CC[C@@H]1C[C@H]2[C@H](O)c1cc(N2CCC(O)(c3ccccc3)CC2)nc2ccc(OC)cc12 [TCMDC-141438] | 44.1
CN(CCc1ccccc1)c1ncc(-c2ccccc2CNCc2ccccc2O)cn1 [TCMDC-132575] | 53.28
CCOc1ccc2nc3cc([N+](=O)[O-])ccc3c(N)c2c1 [TCMDC-125852] | 122.1
c1ccc(Oc2ccc(Nc3ccnc4cc(-c5cccc(CN6CCOCC6)c5)ccc34)cc2)cc1 [TCMDC-138475] | -43.1
O=C(NC(CCCN1CCC(c2ccccc2)CC1)c1ccc(Cl)c(Cl)c1)c1cc(C(F)(F)F)cc(C(F)(F)F)c1 (stereo not drawn) [TCMDC-141900] | 23.85
CC(=O)Oc1cc(C(=O)Nc2ccc(Cl)cc2)cc2ccccc12 [TCMDC-123708] | 7.424
Cn1cncc1C(=O)Nc1ccc(-c2ccc(-c3nc4ccc(C(F)(F)F)cc4[nH]3)cc2)cc1 [TCMDC-137065] | -63.66
Cc1noc(-c2ccc(N3CCC(C(=O)N4CCN(C(C)C)CC4)CC3)cc2)n1 [TCMDC-136012] | 8.914
COc1ccc2nccc([C@@H](O)CN3CCC(NC(=O)C(c4cc5ccccc5o4)N4CCC(Cc5ccccc5)CC4)CC3)c2c1 (stereo partly shown) [TCMDC-140997] | 26.99
Cc1ccc(C)c(-n2c(SCC(=O)Nc3ccc(C(N)=O)cc3)nnc2-c2cccc(Cl)c2)c1 [TCMDC-124332] | 36.9
Cc1cc(C)cc(NC(=S)NCCCCN2CCN(c3cccc(Cl)c3)CC2)c1 [TCMDC-124057] | 38.25
CCCCNCc1ccc(-c2nc(CN(CCCn3ccnc3)C(=O)Nc3ccc(CC)cc3)cs2)cc1 [TCMDC-141639] | 61.14
O=C(NCCCCCN1CCC(c2c[nH]c3ccccc23)CC1)Nc1ccc(Cl)c(Cl)c1 [TCMDC-139117] | 79.3
FC(F)(F)c1cccc(CNCC2CCN(CC3CCCCC3)CC2)c1 [TCMDC-141677] | -8.545
COc1cccc(CNCC(C)(C)c2nc(-c3ccc(Cl)c(O)c3)c(-c3ccncc3)[nH]2)c1 [TCMDC-140687] | -54.89
Cc1cccc2[nH]c(-c3cccc(-c4cccc(CN5CCCC5CN)c4)c3)nc12 (stereo not shown) [TCMDC-132989] | 49.36
COc1cc(CNCCCNc2cc(=O)c3ccccc3[nH]2)c2c(c1)C(C)CN2C(=O)OC(C)(C)C (stereo not drawn) [TCMDC-140390] | -23.23
CC1(C)N=C(N)N=C(N)N1OCCc1cccc2ccccc12 [TCMDC-131663] | 2.124
Cc1ccc(NC(=O)N2CCC(n3c(-c4ccccc4)nc4cccnc43)CC2)cc1F [TCMDC-124742] | 24.56
COc1cc(CN2CCN(c3ccnc(N(C)C4CCN(C)CC4)n3)CC2)cc(Cl)c1O [TCMDC-125096] | -14.35
O=C(NC12CC3CC(CC(C3)C1)C2)C(=O)c1c[nH]c2ccccc12 [TCMDC-123481] | -3.925

Structure (SMILES) | % Inhibition [%]
CCCCN(CCCC)CCCCNc1c2ccccc2nc2ccccc12 [TCMDC-137461] | 102
COc1cc(/C=C/C(=O)NCC(CCNc2cc(=O)c3ccccc3[nH]2)NCc2cc(Br)cc(Br)c2)cc(OC)c1 (stereo not shown) [TCMDC-140217] | -26.95
CCN(CC)CCNc1nc(C=Cc2ccc(Cl)cc2)nc2cc3ccccc3cc12 [TCMDC-125777] | 86.86
c1ccc(CN2CCCN(c3ccc4c(c3)CCN(Cc3ccc(-c5ncc[nH]5)cc3)CC4)CC2)cc1 [TCMDC-136549] | 6.085
O=C(NCCCN1CCC(Cc2ccccc2)CC1)c1cc2c(Cl)nc3ccccc3c2s1 [TCMDC-125440] | -22.49
CCCC(C)Nc1nc(C)cc(N[C@@H](CC(C)C)C(=O)NCCc2ccccc2)n1 (stereo partly shown) [TCMDC-134769] | -46.8
O=C(Nc1cccc(C(F)(F)F)c1)NC1CCN(c2ccnc3cc(Cl)ccc23)C1 (stereo not shown) [TCMDC-133406] | -28.21
COc1ccc2nc(C)cc(NN=Cc3cc(C)ccc3O)c2c1 [TCMDC-124232] | 86.79
CCOC(=O)c1ccc(NC(=O)Nc2cccc(-c3ccc(-c4nc5ccc(F)cc5[nH]4)cc3)c2)cc1 [TCMDC-133267] | -0.2568
CC1CCCCN1CCCNc1nc(NCc2ccccc2)c2ccccc2n1 (stereo not drawn) [TCMDC-137771] | 108.4
C=CCn1c(Sc2ccc(C#N)c([N+](=O)[O-])c2)nnc1-c1ccc(Cl)cc1 [TCMDC-135600] | 77.78
N#Cc1ccc(C(=O)NC2CCN(CCCCCNC(=O)/C=C/c3ccc(Cl)c(Cl)c3)CC2)cc1 [TCMDC-135837] | 78.66
O=c1cc(NCCC(CNCc2cc3ccccc3o2)NCc2cc(Br)cc(Br)c2)[nH]c2ccccc12 (stereo not shown) [TCMDC-140345] | 70.19
COc1ccc(C=C2SC(=O)NC2=Nc2ccccc2)c(OC)c1 [TCMDC-123697] | 23.55
CCNC(=O)N1CCc2ccc(Oc3nc(NCc4ccccc4OC)ncc3C)cc2CC1 [TCMDC-133414] | 17.56
O=C(Nc1ccc(-c2nc3ccccc3[nH]2)cc1)c1ccc(S(=O)(=O)N2CCc3ccccc32)cc1 [TCMDC-125713] | -13.88
CCOC(=O)c1ccc(N2CCN(c3cc(Cl)ccc3C)CC2)c(NC(=O)Nc2ccc(Cl)c(Cl)c2)c1 [TCMDC-124007] | -37.8
Cn1ncc2c3c(CCN4CCC(NCc5cc6c(cn5)OCC6)CC4)c(Cl)cnc3ccc21 [TCMDC-136024] | -18.24
COc1ccc(CNC(=O)Nc2cccc(-c3csc(N=C(N)N)n3)c2)cc1 [TCMDC-139554] | 8.01
Oc1ccc(CN2CCC(NCc3cccc(C(F)(F)F)c3)CC2)cc1 [TCMDC-141655] | -19.37
COc1cccc([C@@H](CC(=O)Nc2cc(C(F)(F)F)ccc2OC)Nc2ccc(C#N)c3ccccc23)c1 [TCMDC-132309] | 11.85
Cc1nc2nc(N)nc(N)c2c(C)c1Cc1ccc(C(F)(F)F)cc1 [TCMDC-137656] | -0.8923
O=C(/C=C/c1cccs1)NCC(NCCCNc1cc(=O)c2ccccc2[nH]1)c1cc(Br)cc(Br)c1 (stereo not shown) [TCMDC-140318] | -18.64
